“And” between values parts separate entries of the source, which are not always exact repeats. Equal entries are not always repeated. Where a structure was tested more than once in an assay, its records may differ in their call. The source made the active and inactive calls. The calls were made as follows: active = hit-call score of the fitted dose curve at least 0.9, where 1 is the maximum; inactive = score below 0.9.
The molecules below were run on TIMP metallopeptidase inhibitor 2 (TIMP2), TIMP2 (gene 7077) (assay: BSK_hDFCGF_TIMP2: BioMAP Diversity Plus: hDFCGF Assay for TIMP metallopeptidase inhibitor 2 (TIMP2) Biomarker Activity (AID 2284289)). Details: primary human foreskin fibroblasts.
Experimental: BSK_hDFCGF is a cell-based, multiplexed-readout assay that uses foreskin fibroblast, a human skin primary cell, with measurements taken at 24 hours after chemical dosing in a 96-well plate.BSK_hDFCGF_TIMP2 is an assay component measured in the BSK_hDFCGF assay. It measures TIMP-2 antibody related to regulation of gene expression using ELISA technology.Data from the assay component BSK_hDFCGF_TIMP2 was analyzed at the endpoint, BSK_hDFCGF_TIMP2, in the positive analysis fitting direction relative to DMSO as the negative control and baseline of activity. Using a type of binding reporter, gain or loss-of-signal activity can be used to understand protein changes. To generalize the intended target to other relatable targets, this assay endpoint is annotated to the 'protease' intended target family, where the subfamily is 'matrix metalloproteinase'.
The levels of cell surface (or secreted, indicated by the prefix "s") biomarker endpoints were measured by ELISA. Overt cytotoxicity to cells in confluent adherent cultures (all systems other than the BT system) was assessed by measuring total protein levels using sulforhodamine B (SRB) staining in parallel cultures at the time of biomarker measurements, indicated as SRB endpoints. For proliferation assays for adherent cell types, individual cell types are cultured at sub-confluence and relative cell numbers quantified by SRB staining at time points optimized for each system (48 h: 3C and CASM3C systems; 72 h: BT and HDF3CGF systems; 96 h: SAg system). SRB was performed by staining cells with 0.1% SRB after fixation with 10% TCA and reading wells at 560 nm.Viability and proliferation of PBMC (T cells) was quantified by Alamar Blue reduction for the SAg and BT systems. For PBMC viability (referred to as PBMC Cytotoxicity within the assay endpoint names), cells were plated (75,000/well in a 96-well plate) and then chemical samples added for 1 h before addition of activators, SEB and TSST-1 (20 ng/mL final concentration each). Cells were incubated for 90 h. Then, Alamar Blue (20 uL/well) (Invitrogen, Cat DAL1100) was added for 6 h, and the plates were read with a fluorescence microplate reader at 546/580 nm (excitation/emission). For PBMC proliferation, cells were plated and activated as above but incubated for only 16 h prior to addition of Alamar Blue. Plates were read after 6 h.

**Q.** Which outcome does the source give for `C=CC(F)(F)C(F)(F)C(F)(F)C(F)(F)C(F)(F)C(F)(F)C(F)(F)C(F)(F)F` here?
**A.** inactive

**Q.** For `FC(F)(F)C(F)(F)C(F)(F)CI`, which outcome is on record?
**A.** inactive

**Q.** How did the outcome turn out when `O=C(O)C=C(C(F)(F)F)C(F)(F)F` was run?
**A.** inactive

**Q.** With `O=C(O)C(F)(F)C(F)(F)C(F)(F)F` as the molecule, how does the outcome read?
**A.** inactive

**Q.** With `FC(F)(I)C(F)(F)C(F)(F)C(F)(F)I` as the molecule, how does the AC50 read?
**A.** 46 µM (active)

**Q.** What about the outcome of the same molecule?
**A.** inactive

**Q.** With `OCC(F)(F)C(F)(F)C(F)(F)C(F)F` as the molecule, how does the outcome read?
**A.** inactive

**Q.** With `CCO[Si](CCC(F)(F)C(F)(F)C(F)(F)C(F)(F)C(F)(F)C(F)(F)F)(OCC)OCC` as the molecule, how does the outcome read?
**A.** inactive

**Q.** `O=C(O)C(F)(F)C(F)(F)OC(F)(F)F` was tested. Which outcome did it give?
**A.** inactive

**Q.** `OCC(F)(F)C(F)(F)C(F)(F)C(F)(F)C(F)(F)C(F)(F)F` was tested. Which AC50 did it give?
**A.** 42.2 µM (active)

**Q.** What about the outcome of the same molecule?
**A.** inactive

**Q.** With `N=C(N)C(F)(F)C(F)(F)C(F)(F)C(F)(F)C(F)(F)C(F)(F)C(F)(F)F` as the molecule, how does the AC50 read?
**A.** 30 µM (active)

**Q.** What about the outcome of the same molecule?
**A.** inactive

**Q.** What does the source list for `O=C(O)C(F)(F)C(F)(F)C(F)(F)C(F)(F)C(F)(F)C(F)(F)C(F)(F)C(F)(F)Cl`?
**A.** AC50: 6.54 µM (active); outcome: inactive

**Q.** For `FC1CC(F)(F)C(F)(F)C1(F)F` (stereo not given), which outcome is on record?
**A.** inactive

**Q.** For `O=C(O)C(F)(F)C(F)(F)C(F)(F)C(F)(F)C(F)(F)C(F)(F)C(F)(F)C(F)(F)C(F)(F)C(F)F`, which outcome is on record?
**A.** inactive

**Q.** For `FC(F)(F)C(F)(F)C(F)(F)C(F)(F)C(F)(F)C(F)(F)CC1CO1` (stereo not given), which outcome is on record?
**A.** inactive

**Q.** With `O=C(O)C(F)(F)C(F)(F)F` as the molecule, how does the outcome read?
**A.** inactive

**Q.** How did the outcome turn out when `O=C(O)C(F)(F)C(F)(F)C(F)F` was run?
**A.** inactive

**Q.** Which AC50 does the source give for `C=CC(=O)OCC(F)(F)C(F)(F)C(F)(F)C(F)(F)COC(=O)C=C` here?
**A.** 12.4 µM (active) and 12.7 µM (active)

**Q.** How did the outcome turn out when `OCC(F)(F)C(F)(F)C(F)(F)F` was run?
**A.** inactive

**Q.** `FC(F)(F)C(F)(F)C(F)(F)C(F)(F)C(F)(F)C(F)(F)C(F)(F)I` was tested. Which outcome did it give?
**A.** inactive

**Q.** `O=S(=O)(O)C(F)(F)C(F)(F)C(F)(F)C(F)(F)C(F)(F)C(F)(F)C(F)(F)F` was tested. Which outcome did it give?
**A.** inactive

**Q.** `C=C(C)C(=O)OCC(F)(F)C(F)(F)C(F)(F)F` was tested. Which outcome did it give?
**A.** inactive

**Q.** With `O=P(O)(O)OCCC(F)(F)C(F)(F)C(F)(F)C(F)(F)C(F)(F)C(F)(F)F` as the molecule, how does the outcome read?
**A.** inactive

**Q.** For `C=C(C)C(=O)OCC(F)(F)C(F)(F)C(F)(F)C(F)(F)C(F)(F)C(F)(F)C(F)(F)F`, which outcome is on record?
**A.** inactive

**Q.** With `FC(F)(F)C(F)(F)C(F)(F)C(F)(F)C(F)(F)C(F)(F)CCS` as the molecule, how does the outcome read?
**A.** inactive

**Q.** For `CCCCCCOC(=O)c1ccccc1O`, which AC50 is on record?
**A.** 31.2 µM (active) and 20.2 µM (active)

**Q.** Which outcome does the source give for `O=C(O)C(F)(F)C(F)(F)C(F)(F)C(F)(F)C(F)(F)C(F)(F)C(F)(F)C(F)(F)C(F)(F)C(F)(F)C(F)(F)C(F)(F)F` here?
**A.** inactive

**Q.** `CC(C)(C)C(=O)CC(=O)C(F)(F)C(F)(F)C(F)(F)F` was tested. Which outcome did it give?
**A.** inactive

**Q.** For `O=C(Cl)C(F)(F)C(F)(F)C(F)(F)C(F)(F)C(F)(F)C(F)(F)C(F)(F)C(F)(F)F`, which outcome is on record?
**A.** inactive

**Q.** What about the AC50 of the same molecule?
**A.** 1.59 µM (active)

**Q.** How did the outcome turn out when `O=C(O)C(F)(OC(F)(F)C(F)(OC(F)(F)C(F)(F)C(F)(F)F)C(F)(F)F)C(F)(F)F` (stereo not given) was run?
**A.** inactive

**Q.** `NC(=O)C(F)(F)C(F)(F)C(F)(F)C(F)(F)F` was tested. Which outcome did it give?
**A.** inactive

**Q.** How did the outcome turn out when `O=C(O)C(F)(F)C(F)(F)C(F)(F)C(F)(F)C(F)(F)C(F)(F)C(F)(F)C(F)(F)C(F)(F)C(F)(F)C(F)(F)C(F)(F)C(F)(F)F` was run?
**A.** inactive

**Q.** How did the outcome turn out when `CCCCCCCCC(F)(F)C(F)(F)C(F)(F)C(F)(F)C(F)(F)C(F)(F)F` was run?
**A.** inactive

**Q.** With `CCCCC(CC)COP(=O)(O)OCC(CC)CCCC` (stereo not given) as the molecule, how does the outcome read?
**A.** inactive

**Q.** For `OCCCC(F)(F)C(F)(F)C(F)(F)F`, which outcome is on record?
**A.** inactive

**Q.** `FC(F)(F)C(F)(F)C(F)(F)C(F)(F)C(F)(F)CCI` was tested. Which outcome did it give?
**A.** inactive

— PubChem BioAssay (EPA / NIEHS)
